Source: PubChem BioAssay (several laboratories)
Shown are actives, neighbours in structure and some others; about 2.3% of the full set was active somewhere.
Mcl1 Bid PPI: disrupts binding of human Mcl-1 to Bid peptide. TR-FRET Mcl-1/Bid-Dy647 peptide binding, 1536-well. inhibition, % at 21.7 µM. 220,000 tested, 0.97% active. AID 1021;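 active means compounds that cut the binding signal by more than half at the single screening dose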;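 further: His-tagged Mcl-1 with europium anti-His antibody binding Bid BH3 peptide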
Bcl-xL primary: inhibitors of human Bcl-xL; Q07817; GST-Bcl-xL / FITC-Bim BH3 peptide fluorescence polarization; inhibition, % at 10.9 µM; 320,000 tested, 0.7% active;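 active means inhibition above the mean of all tested compounds plus 3 SD, cutoff set per campaign, cut at about 30% in these data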;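 further: inhibitors lower millipolarization by displacing the labeled peptide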
GLD-1 TGE inh: GLD-1-TGE RNA interaction inhibition (C. elegans); 320,000 tested, 0.44% active; Q17339; purified GLD-1 + fluorescein TGE RNA, fluorescence polarization; inhibition, % at 5.96 µM;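 active means percent inhibition above a per-plate cutoff, the plate mean of test compounds plus 3 SD, cut at about 30% in these data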
Target sequence (Q17339 whole entry, looked up): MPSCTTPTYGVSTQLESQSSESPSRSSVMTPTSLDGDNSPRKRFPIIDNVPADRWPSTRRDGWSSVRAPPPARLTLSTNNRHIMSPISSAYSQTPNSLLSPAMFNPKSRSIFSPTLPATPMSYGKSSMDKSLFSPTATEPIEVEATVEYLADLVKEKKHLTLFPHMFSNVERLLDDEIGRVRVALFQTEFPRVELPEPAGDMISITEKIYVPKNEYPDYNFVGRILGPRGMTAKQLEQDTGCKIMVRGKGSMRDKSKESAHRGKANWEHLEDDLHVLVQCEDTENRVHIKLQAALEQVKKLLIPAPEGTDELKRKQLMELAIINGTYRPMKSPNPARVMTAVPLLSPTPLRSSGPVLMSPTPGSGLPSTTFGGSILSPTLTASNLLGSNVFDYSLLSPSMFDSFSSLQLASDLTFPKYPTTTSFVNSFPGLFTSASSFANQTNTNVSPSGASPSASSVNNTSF
MCL1-BIM inh: inhibitors of human MCL1 binding to BIM-BH3 peptide. inhibition, % at 10.9 µM. Q07820. GST-MCL1 / FITC-Bim-BH3 fluorescence polarization. AID 2057. 320,000 tested, 0.68% active;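 active means inhibition above the mean inhibition of all tested compounds plus 3 SD, set per campaign, cut at about 40% in these data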;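 further: higher means more loss of mP so more displacement of Bim peptide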
Mcl-1 Bim block: disrupts Bim peptide binding to human Mcl-1. Bead-based flow cytometry, Bim peptide-Mcl-1 binding. inhibition, % at 10 µM. 190,000 tested, 0.1% active. AID 1009; in the data active means inhibition above about 40%
Mcl1-Noxa inh: Mcl-1/Noxa interaction inhibition | 220,000 tested, 1.5% active | TR-FRET Mcl-1/Noxa peptide binding, 2 h | Q07820 | inhibition, % at 21.7 µM;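 active means compounds that cut the protein-peptide binding signal by more than 50% relative to plate controls in a single-dose test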;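 further: His-tagged Mcl-1 with rhodamine Noxa BH3 peptide and terbium anti-His antibody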
BCLXL inh confirm: Bcl-xL (human) inhibition, MCL1 counter-screen confirmation | inhibition, % at 10.9 µM | GST-Bcl-xL / FITC-Bim BH3 peptide FP binding | 1,700 tested, 54% active | shares compounds with MCL1-BIM inh | AID 2166;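 active means inhibition above a cutoff equal to the mean inhibition of all tested compounds plus 3 SD, cut at about 30% in these data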
MCL1 inh confirm: MCL1-BIM-BH3 interaction inhibition, confirmation; inhibition, % at 10.9 µM; GST-MCL1 / FITC-Bim-BH3 fluorescence polarization; 1,700 tested, 61% active; shares compounds with MCL1-BIM inh;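 active means inhibition above the average of all tested compounds plus 3 SD, cut at about 40% in these data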
GLD-1 TGE cf: confirmation of C. elegans GLD-1 TGE RNA binding inhibitors. GLD-1/FL-TGE RNA fluorescence polarization, biochemical. 550 tested, 10% active. inhibition, % at 5.96 µM. shares compounds with GLD-1 TGE inh;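 active means average inhibition across triplicates above the hit cutoff set in the primary screen, cut at about 32% in these data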
Numbers stand for hits; – = inactive; · = not tested or not shown.

SMILES	Mcl1 Bid PPI	Bcl-xL primary	GLD-1 TGE inh	MCL1-BIM inh	Mcl-1 Bim block	Mcl1-Noxa inh	BCLXL inh confirm	MCL1 inh confirm	GLD-1 TGE cf
Cc1onc(-c2ccccc2Cl)c1C(=O)NCc1ccc2c(c1)cc(C)n2C	–	66	68	77	·	–	34	47	–
CC1CCCN(c2nc3ccccc3nc2C(C#N)S(=O)(=O)c2ccccc2)C1 (stereo unspecified)	–	77	55	69	–	–	–	–	–
CCOC(=O)c1c2c3c(cccc3n(C)c1=O)C(=O)c1ccccc1-2	·	55	32	54	·	·	76	90	–
COc1ccc(C(=O)NCC(=O)OCC(=O)Nc2ncc(Cl)cc2Cl)cc1[N+](=O)[O-]	·	–	–	–	·	·	·	·	·
Cc1ccc(C)c(-n2c3nc(=O)[nH]c(=O)c-3cc3cc([N+](=O)[O-])ccc32)c1	–	76	59	87	–	–	51	74	–
O=C1C2C3CCC(CC3)C2C(=O)N1c1ccccc1 (stereo unspecified)	·	–	–	–	·	·	·	·	·
Oc1ccccc1Nc1nc(NCC2CCCO2)c2ccccc2n1 (stereo unspecified)	–	–	–	–	–	–	·	·	·
COC(=O)c1c(C)c2c(C)cc3ccccn3c-2c1C(=O)OC	–	51	33	51	–	–	60	74	–
COc1ccc(OC)c(S(=O)(=O)NCC(c2ccc3c(c2)OCO3)N2CCOCC2)c1 (stereo unspecified)	·	–	–	–	·	·	·	·	·
CC(N=Cc1cc([N+](=O)[O-])ccc1O)c1ccccc1 (stereo unspecified)	–	–	–	–	–	–	·	·	·
COc1cc2c(cc1OC)CN(c1ccc3ccccc3n1)CC2	·	–	–	–	·	·	·	·	·
CCCCn1c(=O)[nH]c2nc3cc(NC(C)=O)ccc3nc2c1=O	–	61	53	59	·	–	75	95	102
O=C(CN1C(=O)CSc2ccc(S(=O)(=O)N3CCOCC3)cc21)NCc1ccc(F)cc1	·	–	–	–	·	·	·	·	·
COc1ccc(N2CCN(C3CCCN(Cc4cccc(C(C)=O)c4)C3)CC2)cc1 (stereo unspecified)	·	–	–	–	·	·	·	·	·
O=C(COc1cc2oc(=O)c3c(c2cc1Cl)CCC3)NCCCn1ccnc1	·	–	–	–	·	·	·	·	·
Nc1n[nH]c2cc(=O)n(-c3cccc(C(F)(F)F)c3)nc12	–	43	39	60	–	–	38	54	–
COc1ccc(NC(=O)CN(C)C(=O)c2cc3c(s2)CCCCC3)cc1	·	–	–	–	·	·	·	·	·
CN1Cc2c(N)cccc2C(c2ccccc2)C1 (stereo unspecified)	–	79	39	92	–	–	–	–	–
O=C(Nc1ccc2nc(-c3ccco3)c(-c3ccco3)nc2c1)N1CCN(c2ccccn2)CC1	–	51	34	53	–	64	58	71	–
O=c1cc(-c2ccccc2)oc2cc(O)c(O)c(O)c12	·	·	–	·	·	·	·	·	·
CC(=O)Nc1nc2n(n1)C(c1ccccc1)C=C(c1ccccc1)N2 (stereo unspecified)	–	57	47	53	–	–	57	80	–
CC(=O)NCCNC(=O)c1ccc(CSc2nc3ccccc3s2)cc1	·	–	–	–	·	·	·	·	·
N#Cc1c(SCC(=O)N2CCOCC2)nsc1SCC(=O)N1CCOCC1	–	66	50	76	–	–	–	–	–
Cn1nc(-c2ccccc2)cc1NS(=O)(=O)c1ccc(C#N)cc1	–	100	61	97	·	–	–	–	–
CN(C)CCCN1C(=O)c2cccc3c([N+](=O)[O-])ccc(c23)C1=O	–	76	48	77	–	–	92	125	–
SMILES	Mcl1 Bid PPI	Bcl-xL primary	GLD-1 TGE inh	MCL1-BIM inh	Mcl-1 Bim block	Mcl1-Noxa inh	BCLXL inh confirm	MCL1 inh confirm	GLD-1 TGE cf
O=C1NC(=S)/C(=C\c2ccc(-c3ccccc3Cl)o2)S1	–	58	60	62	–	100	91	116	–
Nc1ccc(O)c2c1C(=O)c1ccccc1C2=O	–	123	82	158	–	103	120	177	67
O=C1OCc2cccc([N+](=O)[O-])c21	–	–	–	–	–	–	·	·	·
O=C1CCCC2=C1Sc1ccccc1N2	–	58	31	69	·	–	53	78	–
Cc1ccc(-c2cc(C(=O)O)c3cc(Br)ccc3n2)o1	–	62	37	75	–	93	–	44	–
COCC(C)N1C(=O)Cc2c1nc(N)c1c(N)nc(N3CCN(c4ccccc4F)CC3)c(C#N)c21 (stereo unspecified)	–	–	–	–	–	–	·	·	·
CCN1CCN(c2ccc(N3CCN(S(=O)(=O)c4cc([N+](=O)[O-])ccc4C)CC3)nn2)CC1	·	–	–	–	·	·	·	·	·
CCC(=Nc1ccc(N)cc1)C1=C(O)C(C(=O)OC)C(C)(C)CC1=O (stereo unspecified)	–	56	46	61	–	–	30	–	–
O=C(COC(=O)c1ccc(O)cc1)Nc1cc(C(F)(F)F)ccc1N1CCOCC1	·	–	–	–	·	·	·	·	·
CN1C(=O)c2ccc(N3CCCC3)cc2C1=O	–	48	36	63	–	–	47	55	–
CC1(C)CC(=O)C(C(O)c2ccccc2)C(C)(C)N1 (stereo unspecified)	·	–	–	–	·	·	·	·	·
CCOC(=O)c1sc(=S)n(-c2ccc3c(c2)OCO3)c1N	–	106	49	49	–	–	–	–	–
COc1ccc(C(=O)Nc2ccccc2C(=O)NCC2CCCO2)cc1 (stereo unspecified)	·	–	–	–	·	·	·	·	·
CC(=O)c1ccc(OCCCC(=O)Nc2ccc(S(=O)(=O)N3CCOCC3)cc2)cc1	·	–	–	–	·	·	·	·	·
COc1cc(CNn2cn[nH]c2=S)cc(Br)c1OCc1ccccc1F	–	–	–	–	–	–	·	·	·
Cc1ccc(C2Nc3ccccc3NC3=C2C(=O)CC(C)(C)C3)c(O)c1 (stereo unspecified)	·	47	51	52	·	·	67	94	–
Cc1c(NC=C(C#N)C#N)c(=O)n(-c2ccccc2)n1C	–	86	35	75	–	–	–	–	–
CCn1c(CSc2ncccn2)nnc1SCC(=O)N1CCc2ccccc21	–	99	36	103	–	–	–	–	–
O=C1c2cccc3cc([N+](=O)[O-])cc(c23)C(=O)N1/N=C/c1ccc(O)cc1O	98	56	60	61	·	90	–	–	–
COc1ccc(CN2CCc3c([nH]c4ccccc34)C2)c(OC)c1C	·	–	–	–	·	·	·	·	·
